The text below walks through data of PubChem BioAssay.

For part of these data: Measured potencies and affinities stand elsewhere. Activity calls are given as the source filed them. Unless noted, the rule behind the calls is not given here.

Test [1] in a line: antimalarial activity against Dd2 strain (AID 2302;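 active = growth inhibition above 50% at the single 2 µM test dose, taken to imply half-maximal potency below 2 µM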;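 note: 0% = DMSO untreated growth and 100% = chloroquine plus artemisinin killed control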). The note with it: P. falciparum Dd2 in RBCs, LDH growth readout, 72 h; at 2 µM; hits give high values.
A short description of test [2]: HepG2 cytotoxicity, primary screen, cytotoxicity control for P. falciparum antimalarial project, cell-based, ATP luminescence (AID 2303;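 active = inhibition above 50%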;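 note: 0% = DMSO wells and 100% = digitonin-killed cells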). The note with it: HepG2 viability, 24-48 h, at 10 µM, hits give high values.
Test [3] has as its target L-lactate dehydrogenase (Plasmodium falciparum (isolate CDC / Honduras)) (UniProt Q27743). Nature of the test: PfLDH activity inhibition – cell lysate, 3D7 strain, counter-screen for P. falciparum growth inhibition project (AID 2304).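 Note: 0% = vehicle and 100% = reference inhibitor.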 The note with it: P. falciparum 3D7 crude extract, LDH APAD/NBT absorbance; at 2 µM; hits give high values.
The nature of test [4]: inhibition of 3D7 malaria parasite growth – strain 3D7 (AID 2306).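 Note: 0% = DMSO wells and 100% = chloroquine plus artemisinin control wells.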 The note with it: P. falciparum 3D7 erythrocytic growth, LDH absorbance, 72 h; at 2 µM; hits give high values.
The target in test [5] is Calcium-dependent protein kinase 1 (Plasmodium falciparum (isolate 3D7)) (UniProt P62344). Kind of test: PfCDPK1 kinase inhibitors, biochemical, TCAMS library (AID 1159585; cut-off not given, nearly all actives have IC50 up to about 0.98 µM;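 note: inhibitors leave more ATP so luminescence rises with inhibition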). As to conditions: recombinant PfCDPK1, Kinase-Glo ATP depletion luminescence.
Test [6] addresses Plasmodium falciparum protein kinase 6 (PK6, PF3D7_1337100) (UniProt Q8IDW1). Nature of the test: PfPK6 kinase inhibitors, biochemical, TCAMS library (AID 1159586). The note with it: recombinant PfPK6, Kinase-Glo ATP depletion luminescence. A general note: Kinase-Glo measures the ATP left after a reaction by luminescence.
Test [7] addresses Protein kinase 7 (PK7), Plasmodium falciparum 3D7 (PF3D7_0213400) (UniProt Q7YTF7). Nature of the test: inhibition of Plasmodium PK7 catalytic activity – biochemical, TCAMS antimalarial set, Kinase-Glo luminescence (AID 1159587). As to conditions: recombinant PfPK7, Kinase-Glo ATP depletion luminescence.
Test [8] concerns the target Calcium-dependent protein kinase 4 (Plasmodium falciparum (isolate 3D7)) (UniProt Q8IBS5). Nature of the test: PfCDPK4 kinase inhibitors, biochemical, TCAMS library (AID 1159588; cut-off not given, nearly all actives have IC50 up to about 0.91 µM). The note with it: recombinant PfCDPK4, Kinase-Glo ATP depletion luminescence.

Chain of Calcium-dependent protein kinase 1 (Plasmodium falciparum (isolate 3D7)) (P62344 whole entry, looked up): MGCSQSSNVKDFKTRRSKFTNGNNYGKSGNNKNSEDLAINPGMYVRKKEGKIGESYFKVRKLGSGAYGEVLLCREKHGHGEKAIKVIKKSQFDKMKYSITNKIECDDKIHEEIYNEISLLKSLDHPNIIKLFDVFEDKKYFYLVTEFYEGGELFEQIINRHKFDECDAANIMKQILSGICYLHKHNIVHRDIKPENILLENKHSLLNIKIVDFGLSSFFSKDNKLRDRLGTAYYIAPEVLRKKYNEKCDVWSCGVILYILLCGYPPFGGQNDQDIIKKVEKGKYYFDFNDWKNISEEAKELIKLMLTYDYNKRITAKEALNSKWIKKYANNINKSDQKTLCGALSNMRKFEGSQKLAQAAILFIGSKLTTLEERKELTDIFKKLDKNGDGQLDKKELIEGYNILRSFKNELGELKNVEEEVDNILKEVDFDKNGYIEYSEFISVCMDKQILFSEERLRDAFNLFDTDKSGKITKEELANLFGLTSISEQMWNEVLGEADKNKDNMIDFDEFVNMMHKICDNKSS
Chain of Calcium-dependent protein kinase 4 (Plasmodium falciparum (isolate 3D7)) (Q8IBS5 whole entry, looked up): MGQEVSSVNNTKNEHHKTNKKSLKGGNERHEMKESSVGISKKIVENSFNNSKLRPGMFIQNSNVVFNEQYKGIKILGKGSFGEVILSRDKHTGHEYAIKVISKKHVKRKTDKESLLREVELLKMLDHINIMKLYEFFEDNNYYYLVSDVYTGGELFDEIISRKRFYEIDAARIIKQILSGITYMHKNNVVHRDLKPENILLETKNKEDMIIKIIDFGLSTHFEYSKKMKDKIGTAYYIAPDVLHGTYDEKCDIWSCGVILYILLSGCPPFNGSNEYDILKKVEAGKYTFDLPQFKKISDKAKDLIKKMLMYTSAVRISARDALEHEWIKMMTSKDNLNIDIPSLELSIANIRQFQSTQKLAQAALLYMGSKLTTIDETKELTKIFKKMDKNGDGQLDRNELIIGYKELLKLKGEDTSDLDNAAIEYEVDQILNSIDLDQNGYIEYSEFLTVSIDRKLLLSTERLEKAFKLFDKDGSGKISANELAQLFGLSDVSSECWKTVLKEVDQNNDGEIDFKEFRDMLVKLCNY
Chain of Protein kinase 7 (PK7), Plasmodium falciparum 3D7 (PF3D7_0213400) (Q7YTF7 1-343): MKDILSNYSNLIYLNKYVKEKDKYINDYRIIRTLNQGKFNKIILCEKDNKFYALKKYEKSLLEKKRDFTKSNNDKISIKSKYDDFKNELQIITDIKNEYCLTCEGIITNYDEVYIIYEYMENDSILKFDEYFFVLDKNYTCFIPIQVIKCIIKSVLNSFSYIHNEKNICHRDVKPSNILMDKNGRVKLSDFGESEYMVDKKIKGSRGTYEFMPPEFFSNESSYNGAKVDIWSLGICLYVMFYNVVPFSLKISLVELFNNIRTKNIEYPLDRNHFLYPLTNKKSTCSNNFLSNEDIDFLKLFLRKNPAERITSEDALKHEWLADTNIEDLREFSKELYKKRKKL
Chain of Plasmodium falciparum protein kinase 6 (PK6, PF3D7_1337100) (Q8IDW1 1-305): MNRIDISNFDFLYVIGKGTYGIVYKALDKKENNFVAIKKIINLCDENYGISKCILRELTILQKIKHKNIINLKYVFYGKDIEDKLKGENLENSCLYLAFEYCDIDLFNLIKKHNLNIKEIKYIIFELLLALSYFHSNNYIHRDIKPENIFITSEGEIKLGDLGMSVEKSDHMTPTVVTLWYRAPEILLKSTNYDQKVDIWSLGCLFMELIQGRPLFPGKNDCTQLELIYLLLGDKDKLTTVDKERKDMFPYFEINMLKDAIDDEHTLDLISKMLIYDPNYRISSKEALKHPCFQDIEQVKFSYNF
Chain of L-lactate dehydrogenase (Plasmodium falciparum (isolate CDC / Honduras)) (Q27743 whole entry, looked up): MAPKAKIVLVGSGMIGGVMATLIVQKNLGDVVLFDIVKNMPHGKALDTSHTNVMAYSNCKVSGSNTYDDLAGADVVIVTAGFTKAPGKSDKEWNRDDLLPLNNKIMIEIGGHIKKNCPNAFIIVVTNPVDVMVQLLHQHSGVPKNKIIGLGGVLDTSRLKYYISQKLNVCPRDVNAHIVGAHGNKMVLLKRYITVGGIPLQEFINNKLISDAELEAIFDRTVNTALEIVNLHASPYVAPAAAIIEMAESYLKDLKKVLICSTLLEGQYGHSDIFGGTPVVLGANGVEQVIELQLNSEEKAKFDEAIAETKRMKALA

`CN(C)C(=O)c1ccc(CN(Cc2ccc(OC(C)(C)C)cc2)Cc2ccc3c(c2)OCCO3)cc1`: the growth inhibition in test [1] was 96% (active); in test [4], 95% (active). Besides, the inhibition in test [2] was -5% (inactive); in test [3], 1% (inactive). For the same compound, the outcome in test [5], in test [6], in test [7] and in test [8] was inactive.

As to `CC1(C)N=C(N)N=C(N)N1c1ccc(Cl)c(Cl)c1`, the growth inhibition was 56% (active) in test [1] and 95% (active) in test [4]. The values for the inhibition in test [2] and in test [3] were 67% (active) and 0% (inactive), respectively. Also, the outcome in test [5], in test [6], in test [7] and in test [8] was inactive.

Turning to `Cc1[nH]cnc1CSCCNC(N)=NCCCCCCCCN=C(N)NCCSCc1nc[nH]c1C`, the figures for the growth inhibition in test [1] and in test [4] were 95% (active) and 96% (active), respectively. Further, the inhibition in test [2] was 24% (inactive); in test [3] it was -10% (inactive). For the same compound, the result in test [5], in test [6], in test [7] and in test [8] was inactive.

Consider `COc1ccc(OCC(=O)Nc2nc(-c3ccc(OC)cc3)c(C)s2)cc1`, for which the growth inhibition in test [1] is 87% (active); in test [4] it was 100% (active). The inhibition was -3% (inactive) in test [2] and -6% (inactive) in test [3]. The outcome in test [5], in test [6], in test [7] and in test [8] was inactive.

Take `CC(C)(C)C1CCC(CC2=C(C(=O)O)c3ccccc3C2=O)CC1` (centres undefined): the growth inhibition is 56% (active) in test [1] and 91% (active) in test [4]. The inhibition in test [2] was -4% (inactive); in test [3], -1% (inactive). Moreover, the outcome in test [5], in test [6], in test [7] and in test [8] was inactive.

For the compound `Cc1nnsc1C(=O)Nc1cccc(-c2ccc(-c3nc4ccc(F)cc4[nH]3)cc2)c1`, the growth inhibition in test [1] was 89% (active); in test [4] it was 100% (active). The inhibition was 51% (active) in test [2] and 4% (inactive) in test [3]. Further, the outcome in test [5], in test [6], in test [7] and in test [8] was inactive.

Regarding `O=c1cc(NCCCNCc2sc(Br)c(Br)c2Br)[nH]c2ccccc12`, the growth inhibition in test [1] is 38% (inactive); in test [4] it was 90% (active). For the same compound, the figures for the inhibition in test [2] and in test [3] were 0% (inactive) and 5% (inactive), respectively. Further, the outcome in test [5], in test [6], in test [7] and in test [8] was inactive.

With `O=S(=O)(c1ccccc1Cl)N1CCCCC(c2ccc(C(F)(F)F)cc2)=N1`, the values for the growth inhibition in test [1] and in test [4] were 72% (active) and 86% (active), respectively. For the same compound, the inhibition in test [2] is 22% (inactive); in test [3], 4% (inactive). Besides, the outcome in test [5], in test [6], in test [7] and in test [8] was inactive.

For `COc1ccc(C(=O)N2CCC3(CC2)C(=O)N(CC(=O)NC2CCCCC2)CN3c2ccccc2)c(OC)c1`, the growth inhibition is 99% (active) in test [1] and 100% (active) in test [4]. For the same compound, the inhibition in test [2] was 4% (inactive); in test [3], 3% (inactive). For the same compound, the result in test [5], in test [6], in test [7] and in test [8] was inactive.

`CCN(CC)CCN(Cc1ccc(-c2ccc(C(F)(F)F)cc2)cc1)C(=O)Cn1c(CCc2cccc(F)c2F)nc(=O)c2ccc(C)cc21`: the growth inhibition was 58% (active) in test [1] and 99% (active) in test [4]. Moreover, the inhibition is 39% (inactive) in test [2] and -2% (inactive) in test [3]. Also, the outcome in test [5], in test [6], in test [7] and in test [8] was inactive.

For `O=C(c1ccc(OCCn2ccnc2)cc1)N1CCC(c2ccc(Br)cc2)C1` (centres undefined), the growth inhibition in test [1] is 99% (active); in test [4] it was 100% (active). Also, the inhibition is 49% (inactive) in test [2] and -3% (inactive) in test [3]. Besides, the result in test [5], in test [6], in test [7] and in test [8] was inactive.

As for `Cc1cc(NN=Cc2ccc([N+](=O)[O-])cc2)c2ccc(F)cc2n1`, the growth inhibition was 22% (inactive) in test [1] and 101% (active) in test [4]. The inhibition in test [2] was -3% (inactive); in test [3], 0% (inactive). In addition, the outcome in test [5], in test [6], in test [7] and in test [8] was inactive.

For the compound `N#Cc1cccc(CN2CCCN(Cc3ccc(C(=O)Nc4ccc(Cl)cc4)cc3)CC2)c1`, the figures for the growth inhibition in test [1] and in test [4] were 21% (inactive) and 98% (active), respectively. Further, the inhibition in test [2] was 48% (inactive); in test [3], 1% (inactive). The result in test [5], in test [6], in test [7] and in test [8] was inactive.

With `CC(Oc1cc(-n2cnc3ccc(NC(=O)CCN4CCCCC4)cc32)sc1C(N)=O)c1ccccc1Cl` (centres undefined), the results for the growth inhibition in test [1] and in test [4] were 98% (active) and 99% (active), respectively. Besides, the inhibition in test [2] was 95% (active); in test [3], 1% (inactive). In addition, the result in test [5], in test [6], in test [7] and in test [8] was inactive.

With `CCOC(=O)CCCc1cc(NC2CCN(C)CC2)nc(Nc2ccc(OC)cc2)n1`, the growth inhibition in test [1] is 17% (inactive); in test [4], 99% (active). The inhibition is 41% (inactive) in test [2] and -2% (inactive) in test [3]. In addition, the outcome in test [5], in test [6], in test [7] and in test [8] was inactive.

With `O=C(c1cccs1)N1CCN(c2ccc([N+](=O)[O-])c(NC3CC3)c2)CC1`, the growth inhibition is 95% (active) in test [1] and 100% (active) in test [4]. Further, the inhibition in test [2] is -5% (inactive); in test [3], 2% (inactive). The result in test [5], in test [6], in test [7] and in test [8] was inactive.

`CCOc1ccc2c(NN=Cc3cc(OC)c(OC)cc3OC)cc(C)nc2c1`: the results for the growth inhibition in test [1] and in test [4] were 97% (active) and 101% (active), respectively. The results for the inhibition in test [2] and in test [3] were 24% (inactive) and 4% (inactive), respectively. Moreover, the outcome in test [5], in test [6], in test [7] and in test [8] was inactive.

Consider `CCn1c(C2CCN(CCC3CCN(C(=O)/C=C/c4ccc(Cl)c(Cl)c4)CC3)CC2)nc2ccccc21`, for which the growth inhibition was 0% (inactive) in test [1] and 86% (active) in test [4]. Moreover, the inhibition in test [2] is 17% (inactive); in test [3], 2% (inactive). For the same compound, the result in test [5], in test [6], in test [7] and in test [8] was inactive.

The term inhibition denotes the relative decrease from the control value, in per cent.
